# Screening data as filed in PubChem BioAssay.
# CCHF vOTU inh: CCHFV vOTU protease inhibition; Pep-AMC fluorescence; AID 651958; 370,000 tested, 0.55% active; inhibition, % at 11.5 µM
# Mtb FBA inh: inhibits M. tuberculosis FBA enzyme. 360,000 tested, 2.3% active. purified M. tuberculosis FBA, fluorescence read-out. P9WQA3. inhibition, % at 1 µM; in the data active means inhibition above about 27%
# Target sequence (P9WQA3 whole entry, looked up): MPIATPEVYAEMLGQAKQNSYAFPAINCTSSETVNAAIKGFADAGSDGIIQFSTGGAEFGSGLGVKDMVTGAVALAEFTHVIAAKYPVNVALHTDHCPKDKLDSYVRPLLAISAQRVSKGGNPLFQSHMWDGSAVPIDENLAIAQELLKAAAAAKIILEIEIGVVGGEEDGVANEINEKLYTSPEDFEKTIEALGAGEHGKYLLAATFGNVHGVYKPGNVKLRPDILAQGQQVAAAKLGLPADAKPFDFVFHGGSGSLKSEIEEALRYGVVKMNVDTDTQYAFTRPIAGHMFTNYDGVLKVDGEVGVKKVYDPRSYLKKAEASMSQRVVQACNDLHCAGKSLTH
# GDH-TPI inh: inhibits GDH-TPI coupling enzymes, artifact for Mtb FBA screen; inhibition, % at 4.8 µM; 360,000 tested, 1.2% active; AID 588335; GDH-TPI coupled enzyme counterscreen, NADH absorbance
# Vc quorum ag: quorum light induction in luxS cqsA deficient V. cholerae | 350,000 tested, 0.16% active | V. cholerae BH1578 lux reporter, luminescence, 6 h | activation, % at 18.7 µM | AID 588436; in the data active means activation mostly above about 9.7%, no sharp cut-off
# Hits are given with their value; – = inactive; · = no result given; + = active, no number. Rows were chosen to be rich in hits. Some 3.9% of all compounds tested hit in one or more screens of this group. Unless noted, no stated cut-off is given here; in the data, active means inhibition above about 30%; inactive means the rest.
SMILES,CCHF vOTU inh,Mtb FBA inh,GDH-TPI inh,Vc quorum ag
Cc1ccc(S(=O)(=O)Nc2nc(C)c(C(=O)NN)s2)cc1,–,–,–,–
COc1ccc(C2Nc3ccccc3NC3=C2C(=O)CC(C)(C)C3)c(OC)c1OC (stereo not drawn),–,–,–,–
CCCc1nc2cc(Cl)c([N+](=O)[O-])cc2o1,–,–,–,–
O=C(Nc1nc2ccccc2n1CCOc1ccccc1)c1ccco1,–,–,34.0,–
CC(C)(C)n1nnnc1C(c1cc2cc3c(cc2[nH]c1=O)OCCO3)N1CCSCC1 (stereo not drawn),–,33.7,–,–
COc1cccc(S(=O)(=O)Nc2ccc(C(O)(C(F)(F)F)C(F)(F)F)cc2)c1,–,–,–,–
Cc1ccc(NC(=O)CN(C)C(=O)CSc2nnnn2C)cc1,–,–,–,–
O=C(/C=C/c1cccc(O)c1)c1ccc(N2CCOCC2)cc1,–,–,43.0,–
COc1cc2oc3cc(C)oc(=O)c3c2cc1OC,–,142.4,–,–
COCCCn1c(=N)c(C(=O)NCC2CCCO2)cc2c(=O)n3ccccc3nc21 (stereo not drawn),–,+,–,–
CC(=O)N(CN1C(=O)c2ccccc2C1=O)c1ccccc1,–,–,–,–
C/C(Cl)=C/Cc1c(C)[nH]c2ccc(C)cc2c1=O,–,–,–,–
CCOC(=O)N1CCc2c(sc3nc4n(c(=O)c23)N=C(C)CS4)C1,–,–,31,–
O=C(Nc1cccnc1)c1ccc(COc2cc(Cl)ccc2Cl)o1,–,–,–,–
Cc1nc(SC(C)C(=O)Nc2cccc(C(F)(F)F)c2)c2c(C)c(C(=O)O)sc2n1 (stereo not drawn),–,–,–,–
O=C(CNC(=O)c1ccc(Cl)c([N+](=O)[O-])c1)NCC1CCCO1 (stereo not drawn),–,–,–,–
Cc1ccc2nc(-c3ccc(NS(=O)(=O)c4ccc(F)c(F)c4)cc3)sc2c1,–,+,–,–
Cc1ccc(C(=O)OCC(=O)Nc2ccc(Cl)cn2)s1,–,–,–,–
C/C(Cl)=C\Cn1c(O)c(N=O)c2ccccc21,–,–,–,+
O=C(Nc1ncc(Cc2cccc(C(F)(F)F)c2)s1)c1ccc(-c2cccc([N+](=O)[O-])c2)o1,–,–,54.3,–
CC/C(=N\NC(=O)C1CCCC1)c1ccc(Br)cc1,–,–,–,–
CCC(CO)Oc1cc(NC(=O)c2cccc(OC)c2)c2ncn(C(C)C)c2c1 (stereo not drawn),–,–,–,–
CC1CCCCN1C(=O)c1cc2c(=O)n3ccccc3nc2s1 (stereo not drawn),–,100.7,–,–
O=[N+]([O-])c1cc(/C=N/NC(=S)Nc2ccccc2Cl)ccc1Cl,–,–,32.9,–
COc1ccccc1C1Nc2ccccc2NC2=C1C(=O)CC(C)(C)C2 (stereo not drawn),–,–,–,–
SMILES,CCHF vOTU inh,Mtb FBA inh,GDH-TPI inh,Vc quorum ag
COC(=O)c1ccc(-c2ccc(/C=N/N3C(=O)C4C5C=CC(C6CC56)C4C3=O)o2)cc1 (stereo not drawn),–,–,34.4,–
O=C(NC1CCCC1)c1csc2c1CCCC2,·,–,–,–
COC(=O)/C(=C\c1c[nH]c2ccccc12)NC(C)=O,–,–,39.2,·
NC(=O)CN1C(=O)C(O)(CC(=O)/C=C\C=C\c2ccccc2)c2ccccc21 (stereo not drawn),–,–,33.6,–
COC(=O)C1=C(C)N(Cc2cccc(C(F)(F)F)c2)C(=NCc2ccc3c(c2)OCO3)NC1c1ccc(Cl)cc1 (stereo not drawn),–,·,·,·
CC(C)(C)c1nnc(N/N=C/c2ccccc2O)n(N)c1=O,–,–,36.4,–
O=C(/C=C/c1cccs1)Nc1cccc(NC(=O)/C=C/c2cccs2)n1,–,–,57.0,–
CCN(C(=O)c1cnc2scc(C)n2c1=O)c1ccccc1C,–,–,30.8,–
Cc1oc2c(CN3CCCC3)c(O)ccc2c(=O)c1-c1ccc(Cl)cc1,–,86.3,–,–
CCCc1cc(=O)oc2cc(OCC(=O)NC(Cc3ccc(Cl)cc3)C(=O)O)ccc12 (stereo not drawn),–,–,–,–
O=C1/C(=C/c2cccs2)SC(=S)N1CC(=O)N1CCCCC1CCO (stereo not drawn),–,–,–,–
CCOCCCn1c(=N)c(C(N)=S)cc2c(=O)n3cccc(C)c3nc21,–,77,–,–
Cc1nc2c(c(=O)n1CCC1=CCCCC1)c1nc3ccccc3nc1n2/N=C/c1ccco1,–,–,–,–
O=C(O)CCCN1C(=O)C(=O)/C(=C(/O)c2ccc(Cl)cc2)C1c1ccccc1 (stereo not drawn),–,–,41.2,–
COc1ccc([C@H]2N[C@]3(CCCN(Cc4ccccc4)C3=O)[C@H]3C(=O)N(Cc4ccccc4)C(=O)[C@@H]23)cc1,–,–,–,–
Cn1c(C(=O)NCc2ccccn2)cc2c(=O)n3ccccc3nc21,–,196.3,–,–
CN(CC(=O)NCc1ccccc1Cl)CC(=O)Nc1ccccc1Br,–,–,–,–
COc1ccc(NS(=O)(=O)c2cccc(C(=O)NCC(c3ccc(OC)cc3)N3CCOCC3)c2)cc1 (stereo not drawn),–,–,–,–
Cc1ccc(S(=O)(=O)Nc2cc3c(cc2N2CCOCC2)n(C)c(=O)c(=O)n3C)cc1,–,–,31.7,–
CCOC(=O)c1c(-c2ccccc2)oc2ccc(OCC(=O)NNC(=O)CCCC(=O)O)cc12,–,157.2,–,–
O=C1c2ccccc2NC(c2ccc(O)c(O)c2)N1c1ccccc1Cl (stereo not drawn),–,–,41,–
O=C(COC(=O)C1CCC(=O)N1)Nc1ccccc1Br (stereo not drawn),–,–,31.6,–
CC1(C)S/C(=N/N=C/c2ccco2)NC1=O,–,–,55,–
O=C(CSc1nc2ccccc2o1)N/N=C/c1ccc(O)c(O)c1,–,–,54,–
Fc1ccc(-c2ccc(/C=N/n3cnnc3)o2)cc1,–,–,40.6,–
SMILES,CCHF vOTU inh,Mtb FBA inh,GDH-TPI inh,Vc quorum ag
NS(=O)(=O)c1cc(C(=O)O)c(NCc2ccco2)cc1Cl,–,–,–,–
CCC(C)Nc1cc(C)c(C#N)c2nc3ccccc3n12 (stereo not drawn),–,+,–,–
CCN(/N=C/c1cccs1)c1cc(=O)n(C)c(=O)[nH]1,–,–,43,–
O=C(O)Cn1cc(C(=O)c2ccco2)c2ccccc21,–,–,32.4,–
COc1ccc(-c2nnc3n(CCc4ccccc4)c(=O)c4ccccc4n23)c(OC)c1,–,–,–,–
O=C(Nc1nnc(-c2ccncc2)o1)c1cccc(N2C(=O)CCC2=O)c1,–,–,38,–
O=C1C[C@@H](c2ccc(O[C@@H]3O[C@H](CO)[C@@H](O)[C@H](O)[C@H]3O)cc2)Oc2cc(O)ccc21,–,–,34.5,–
Cc1cc(N2CCOCC2)ccc1/C=C1\NC(=O)N(CC(=O)Nc2ccc(F)cc2)C1=O,–,–,–,–
NC(=O)CC(NC(=O)Cc1cccc2ccccc12)c1ccc(NC2CCCCC2)c([N+](=O)[O-])c1 (stereo not drawn),–,–,–,–
O=C(O)c1cccc(Cn2c(Cl)c(/C=N/NC(=O)c3ccccc3O)sc2=O)c1,–,–,54,–
Cn1nc(C(=O)Nc2nc3ccc(S(C)(=O)=O)cc3s2)ccc1=O,–,–,60.6,–
CCc1ccccc1NS(=O)(=O)c1ccc(OC)c2ncccc12,–,–,–,–
COc1ccc(CN(C(=O)c2oc3cc(C)ccc3c2C)C2CCS(=O)(=O)C2)cc1OC (stereo not drawn),–,–,–,–
CNC(=S)N/N=C/c1ccc(OCC(=O)Nc2c(C)cc(C)cc2C)c(OC)c1,–,–,–,–
